Experimental data as given in PubChem BioAssay AID1159580 (chemical genetic matrix, 2015).
Screen size: about 5,500 compounds; about 2,000 (36%) were called active. Another 18% or so got no clear call; they are omitted. Cut-off read from the data, not from the text of the source: active = normalized growth mostly below about 0.91 (no sharp cut-off); inconclusive = no clear call, values can overlap the other calls; inactive = mostly above about 0.92. This is one part of the list.

Test: chemical genetic growth profiling, strain panel (AID 1159580);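 note: tested at 20 µM; growth read once vehicle control cultures reached saturation at 30 °C; 1 = growth at the plate median or of vehicle wells; lower values mean less growth of the strain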
Conditions: S. cerevisiae deletion strains, growth OD
[1] = locus YHR030C, strain SLT2, stronger effect = lower value
[2] = locus YHR079C, strain IRE1, stronger effect = lower value
[3] = locus YJL095W, strain BCK1, stronger effect = lower value
[4] = locus YJR066W, strain TOR1, stronger effect = lower value
[5] = locus YLR113W, strain HOG1, stronger effect = lower value
[6] = locus YNL183C, strain NPR1, stronger effect = lower value
[7] = locus YOR231W, strain MKK1, stronger effect = lower value
[8] = locus YPL256C, strain CLN2, stronger effect = lower value

Measured: normalized growth

Cc1nn(Cc2ccc(C(=O)Sc3ccc(C(F)(F)F)cn3)o2)c(C)c1Br
active: [1] 0.615 | locus YHR205W, strain SCH9, stronger effect = lower value 0.566 | [5] 0.677 | [8] 0.799
inactive: locus YAR019C, strain CDC15, stronger effect = lower value 0.965 | locus YBL105C, strain PKC1, stronger effect = lower value 0.966 | locus YBR135W, strain CKS1, stronger effect = lower value 0.955 | locus YBR136W, strain MEC1, stronger effect = lower value 0.971 | locus YBR160W, strain CDC28, stronger effect = lower value 0.967 | locus YDL017W, strain CDC7, stronger effect = lower value 0.969 | locus YDL028C, strain MPS1, stronger effect = lower value 0.969 | locus YDL101C, strain DUN1, stronger effect = lower value 0.963 | locus YDL108W, strain KIN28, stronger effect = lower value 0.961 | locus YDL132W, strain cdc53, stronger effect = lower value 0.952 | locus YDL214C, strain PRR2, stronger effect = lower value 0.882 | locus YDR052C, strain DBF4, stronger effect = lower value 0.97 | locus YDR054C, strain cdc34, stronger effect = lower value 0.953 | locus YDR226W, strain ADK1, stronger effect = lower value 0.955 | locus YDR477W, strain SNF1, stronger effect = lower value 0.834 | locus YER123W, strain YCK3, stronger effect = lower value 0.878 | locus YER133W, strain GLC7, stronger effect = lower value 0.898 | locus YFL009W, strain cdc4, stronger effect = lower value 0.957 | locus YFL029C, strain CAK1, stronger effect = lower value 0.962 | locus YFR003C, strain YPI1, stronger effect = lower value 0.968 | locus YFR019W, strain FAB1, stronger effect = lower value 0.932 | locus YFR028C, strain CDC14, stronger effect = lower value 0.963 | locus YGR040W, strain KSS1, stronger effect = lower value 0.81 | locus YGR052W, strain FMP48, stronger effect = lower value 0.871 | locus YGR092W, strain DBF2, stronger effect = lower value 0.855 | [2] 0.858 | locus YHR082C, strain KSP1, stronger effect = lower value 0.763 | locus YIL147C, strain SLN1, stronger effect = lower value 0.969 | [3] 0.827 | locus YJL128C, strain PBS2, stronger effect = lower value 0.871 | locus YJL157C, strain FAR1, stronger effect = lower value 0.911 | locus YJR016C, strain ILV3, stronger effect = lower value 0.955 | locus YJR066W, strain TOR1 (second series), stronger effect = lower value 0.885 | [4] 0.76 | locus YKL048C, strain ELM1, stronger effect = lower value 0.896 | locus YKL067W, strain YNK1, stronger effect = lower value 0.898 | locus YKL101W, strain HSL1, stronger effect = lower value 0.861 | locus YKL193C, strain SDS22, stronger effect = lower value 0.956 | locus YKL203C, strain TOR2, stronger effect = lower value 0.892 | locus YLR133W, strain CKI1, stronger effect = lower value 0.871 | locus YLR403W, strain SFP1, stronger effect = lower value 0.722 | locus YML070W, strain DAK1, stronger effect = lower value 0.894 | locus YMR001C, strain CDC5, stronger effect = lower value 0.958 | locus YMR205C, strain PFK2 (second series), stronger effect = lower value 0.881 | locus YMR277W, strain FCP1, stronger effect = lower value 0.963 | locus YNL006W, strain LST8, stronger effect = lower value 0.972 | locus YNL020C, strain ARK1, stronger effect = lower value 0.882 | locus YNL161W, strain CBK1, stronger effect = lower value 0.965 | [6] 0.777 | locus YNL207W, strain RIO2, stronger effect = lower value 0.953 | locus YNL222W, strain SSU72, stronger effect = lower value 0.963 | locus YNL307C, strain MCK1 (second series), stronger effect = lower value 0.781 | locus YOL078W, strain AVO1, stronger effect = lower value 0.961 | locus YOL136C, strain PFK27, stronger effect = lower value 0.872 | locus YOR061W, strain CKA2, stronger effect = lower value 0.816 | locus YOR119C, strain RIO1, stronger effect = lower value 0.879 | [7] 0.847 | locus YOR329C, strain SCD5, stronger effect = lower value 0.978 | locus YPL031C, strain PHO85, stronger effect = lower value 0.867 | locus YPL153C, strain RAD53, stronger effect = lower value 0.934 | locus YPL204W, strain HRR25, stronger effect = lower value 0.925 | locus YPL209C, strain IPL1, stronger effect = lower value 0.974 | locus YPR025C, strain CCL1, stronger effect = lower value 0.965 | locus YPR106W, strain ISR1, stronger effect = lower value 0.958 | locus YPR111W, strain DBF20, stronger effect = lower value 0.93 | strain NNK1, stronger effect = lower value 0.928 | strain TSCII, stronger effect = lower value 0.961

OC[C@H]1O[C@H](OC[C@H]2O[C@@H](O)[C@H](O)[C@@H](O)[C@@H]2O)[C@H](O)[C@@H](O)[C@H]1O
inactive: [1] 1.05 | [2] 1.03 | [3] 1.05 | [4] 0.982 | [5] 1.01 | [6] 0.997 | [7] 1.04 | [8] 1.06
